# Source: PubChem BioAssay (EPA / NIEHS)
# Values joined by “and” are separate entries in the source; they are usually repeats but may differ in a detail not shown here. Identical values can stand only once. Results filed as inconclusive are left out. Where a structure was tested more than once in an assay, its records may differ in their call. Active and inactive are the calls of the source. Rule for the calls, unless noted: active = hit-call score of the fitted dose curve at least 0.9, where 1 is the maximum; inactive = score below 0.9.
# What was measured:
# [1] = molecular target: Hepatocyte nuclear factor 4-alpha (Homo sapiens) (UniProt P41235); test: ATG_HNF4a_TRANS: Attagene TRANS-FACTORIAL HepG2 Assay for human Hepatocyte Nuclear Factor 4 alpha (HNF4a) (AID 2282982; active = hit-call score of the fitted dose curve at least 0.9, where 1 is the maximum); conditions: HepG2 HNF4a transactivation reporter, mRNA readout
# Chain of Hepatocyte nuclear factor 4-alpha (Homo sapiens) (P41235 whole entry, looked up, the tested form may be a part): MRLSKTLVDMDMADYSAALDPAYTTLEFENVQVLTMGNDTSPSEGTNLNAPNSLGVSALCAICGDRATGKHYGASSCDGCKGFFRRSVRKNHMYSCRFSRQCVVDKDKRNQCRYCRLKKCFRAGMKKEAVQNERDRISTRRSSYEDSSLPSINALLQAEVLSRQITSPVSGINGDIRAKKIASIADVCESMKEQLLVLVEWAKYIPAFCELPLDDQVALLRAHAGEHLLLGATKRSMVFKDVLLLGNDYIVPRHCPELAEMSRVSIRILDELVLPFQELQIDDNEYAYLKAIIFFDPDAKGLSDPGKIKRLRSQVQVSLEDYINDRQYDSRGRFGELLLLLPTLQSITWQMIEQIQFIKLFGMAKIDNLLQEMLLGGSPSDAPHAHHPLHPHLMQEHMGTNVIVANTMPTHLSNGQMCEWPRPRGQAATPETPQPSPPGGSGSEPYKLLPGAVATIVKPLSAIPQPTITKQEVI
# In short: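 Activity of an exogenous HNF4a–Gal4 fusion scored as induced GAL4-UAS reporter transcripts after 24 h chemical exposure of transfected human HepG2 cells. Read-out via RT-PCR with 6-FAM labelling and capillary electrophoresis; rise over DMSO baseline.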
# [2] = ATG_M_06_TRANS: Attagene TRANS-FACTORIAL HepG2 Assay for M06 Transcription Factor (Internal Marker) (AID 2282983; active = hit-call score of the fitted dose curve at least 0.9, where 1 is the maximum); conditions: HepG2 Attagene TRANS M06 internal marker reporter
# In short: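 Human liver HepG2 cells bearing transiently transfected chimeric NR-GAL4 reporter units were treated with chemicals for 24 h. Total RNA was reverse-transcribed, reporter sequences amplified and labelled, then quantified by capillary electrophoresis. Activity was fitted upward relative to DMSO.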
# [3] = molecular target: Nuclear receptor subfamily 4 group A member 2 (Homo sapiens) (UniProt P43354); test: ATG_NURR1_TRANS: Attagene TRANS-FACTORIAL HepG2 Assay for human Nuclear Receptor Related Protein 1 (NURR1) (AID 2282985; active = hit-call score of the fitted dose curve at least 0.9, where 1 is the maximum); conditions: HepG2 Attagene TRANS reporter, mRNA readout
# Chain of Nuclear receptor subfamily 4 group A member 2 (Homo sapiens) (P43354 whole entry, looked up, the tested form may be a part): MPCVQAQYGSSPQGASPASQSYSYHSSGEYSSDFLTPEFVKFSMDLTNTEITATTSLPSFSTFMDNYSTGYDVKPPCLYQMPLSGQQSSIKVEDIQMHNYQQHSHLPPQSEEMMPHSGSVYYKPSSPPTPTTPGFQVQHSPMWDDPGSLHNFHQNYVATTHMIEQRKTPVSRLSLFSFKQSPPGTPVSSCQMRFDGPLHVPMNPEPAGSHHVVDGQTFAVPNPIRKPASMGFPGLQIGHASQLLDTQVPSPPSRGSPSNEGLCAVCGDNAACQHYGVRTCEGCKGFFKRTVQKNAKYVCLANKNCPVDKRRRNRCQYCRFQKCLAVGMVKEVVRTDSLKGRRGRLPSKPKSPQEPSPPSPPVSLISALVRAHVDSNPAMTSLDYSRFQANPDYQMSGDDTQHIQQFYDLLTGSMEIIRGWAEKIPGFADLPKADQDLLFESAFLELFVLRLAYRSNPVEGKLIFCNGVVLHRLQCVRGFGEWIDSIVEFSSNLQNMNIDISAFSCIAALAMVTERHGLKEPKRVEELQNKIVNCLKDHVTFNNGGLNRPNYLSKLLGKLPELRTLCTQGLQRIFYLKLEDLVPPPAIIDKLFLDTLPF
# In short: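 Reporter transcript induction, measured by RT-PCR with fluorescent labelling, HpaI digestion and capillary electrophoresis, after 24 hr dosing of human HepG2 cells transiently expressing an exogenous NR-Gal4 fusion with GAL4-UAS-driven reporters; DMSO as baseline.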
# [4] = molecular target: Transcriptional activator Myb (Homo sapiens) (UniProt P10242); test: ATG_Myb_CIS: Attagene CIS-FACTORIAL HepG2 Assay for human Myeloblastosis (Myb) Proto-Oncogene Transcription Factor (AID 2282986); conditions: HepG2 Attagene CIS-FACTORIAL Myb reporter transcription; actives raise or lower the signal
# Chain of Transcriptional activator Myb (Homo sapiens) (P10242 whole entry, looked up): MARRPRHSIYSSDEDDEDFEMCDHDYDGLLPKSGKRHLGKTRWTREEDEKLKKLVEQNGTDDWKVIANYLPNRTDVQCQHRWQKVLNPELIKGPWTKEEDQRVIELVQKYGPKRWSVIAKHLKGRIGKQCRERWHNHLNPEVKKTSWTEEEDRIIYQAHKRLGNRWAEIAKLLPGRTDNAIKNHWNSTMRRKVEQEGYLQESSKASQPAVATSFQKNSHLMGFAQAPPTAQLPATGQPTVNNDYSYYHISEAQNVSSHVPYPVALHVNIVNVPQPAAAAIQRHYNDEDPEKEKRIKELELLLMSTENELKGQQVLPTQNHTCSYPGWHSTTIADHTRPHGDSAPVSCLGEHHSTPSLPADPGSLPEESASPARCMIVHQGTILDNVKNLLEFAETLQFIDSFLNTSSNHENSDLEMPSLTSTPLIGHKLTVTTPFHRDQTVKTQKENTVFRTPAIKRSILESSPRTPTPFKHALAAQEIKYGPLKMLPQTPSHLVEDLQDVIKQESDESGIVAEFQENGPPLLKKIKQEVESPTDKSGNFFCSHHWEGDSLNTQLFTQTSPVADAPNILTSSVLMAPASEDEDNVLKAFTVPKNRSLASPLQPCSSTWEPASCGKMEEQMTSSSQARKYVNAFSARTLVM
# In short: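 After 24 h of compound dosing, total RNA from transfected HepG2 cells is reverse-transcribed and the reporter sequences amplified, labeled and separated by capillary electrophoresis. Values come from bidirectional fitting against DMSO.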
# [5] = molecular target: Nuclear respiratory factor 1 (Homo sapiens) (UniProt Q16656); test: ATG_NRF1_CIS: Attagene CIS-FACTORIAL HepG2 Assay for human Nuclear Respiratory Factor 1 (NRF1) Orphan Gene (AID 2282987); conditions: HepG2 NRF1 cis-element reporter, Attagene multiplex; actives raise or lower the signal
# Chain of Nuclear respiratory factor 1 (Homo sapiens) (Q16656 whole entry, looked up): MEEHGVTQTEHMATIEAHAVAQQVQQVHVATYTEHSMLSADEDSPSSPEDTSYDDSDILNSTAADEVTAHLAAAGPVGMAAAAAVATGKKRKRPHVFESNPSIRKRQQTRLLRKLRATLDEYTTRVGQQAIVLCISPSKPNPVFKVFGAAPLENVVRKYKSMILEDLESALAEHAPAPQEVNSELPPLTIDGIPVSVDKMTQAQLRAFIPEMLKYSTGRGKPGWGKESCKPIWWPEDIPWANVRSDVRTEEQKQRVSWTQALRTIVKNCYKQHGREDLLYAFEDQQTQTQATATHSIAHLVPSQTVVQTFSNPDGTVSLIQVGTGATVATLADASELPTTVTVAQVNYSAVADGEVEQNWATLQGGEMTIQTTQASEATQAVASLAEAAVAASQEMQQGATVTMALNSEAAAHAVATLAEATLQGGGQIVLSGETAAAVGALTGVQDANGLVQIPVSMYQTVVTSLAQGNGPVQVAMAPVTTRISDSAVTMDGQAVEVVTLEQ
# In short: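 Measured: fluorescent reporter-specific RT-PCR products from transfected HepG2 cells, separated by capillary electrophoresis. Exposure lasted 24 h. Analysis used bidirectional curve fitting with DMSO as negative control.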
# [6] = ATG_NFI_CIS: Attagene CIS-FACTORIAL HepG2 Assay for human Nuclear Factor I (NFI) (AID 2282989); conditions: HepG2 cis-regulatory reporter, NFI response element transcription; actives raise or lower the signal
# In short: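 HepG2, transient MRTU, 24 h exposure; RNA→cDNA→PCR→FAM label→HpaI→CE fluorescence. Bidirectional fit, DMSO = baseline.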
# [7] = molecular target: Myc proto-oncogene protein (Homo sapiens) (UniProt P01106); test: ATG_Myc_CIS: Attagene CIS-FACTORIAL HepG2 Assay for human Myelocytomatosis (Myc) Proto-Oncogene Transcription Factor (AID 2282990); conditions: HepG2, Attagene cis-reporter transcription factor activity; actives raise or lower the signal
# Chain of Myc proto-oncogene protein (Homo sapiens) (P01106 whole entry, looked up, the tested form may be a part): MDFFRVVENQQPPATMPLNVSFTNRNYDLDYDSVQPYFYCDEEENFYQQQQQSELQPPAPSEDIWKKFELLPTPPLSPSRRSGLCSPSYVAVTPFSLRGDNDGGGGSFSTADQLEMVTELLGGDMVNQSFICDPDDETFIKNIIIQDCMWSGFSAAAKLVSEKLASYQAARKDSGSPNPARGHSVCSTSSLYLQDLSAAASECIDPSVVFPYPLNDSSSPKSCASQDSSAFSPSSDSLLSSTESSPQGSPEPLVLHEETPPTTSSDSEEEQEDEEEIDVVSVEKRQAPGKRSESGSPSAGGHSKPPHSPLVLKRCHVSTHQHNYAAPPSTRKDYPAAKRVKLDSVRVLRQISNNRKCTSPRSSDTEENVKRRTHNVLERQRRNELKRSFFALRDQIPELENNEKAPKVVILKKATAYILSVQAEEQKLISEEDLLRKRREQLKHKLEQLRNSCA
# In short: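 After 24 h chemical treatment of HepG2 cells carrying multiplexed cis-regulated reporter constructs, reporter transcripts quantified by RT-PCR and capillary electrophoresis of fluorescent fragments. Gain or loss fitted against DMSO baseline.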
# [8] = ATG_NF_kB_CIS: Attagene CIS-FACTORIAL HepG2 Assay for human Nuclear Factor Kappa B (NF-kB) (AID 2282991); conditions: HepG2 Attagene cis-factorial NF-kB reporter mRNA; actives raise or lower the signal
# In short: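 Fluorescence of labelled RT-PCR products separated by capillary electrophoresis gives reporter mRNA levels from transfected HepG2 cells exposed 24 h; values are fitted in both directions relative to DMSO.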
# [9] = ATG_NRF2_ARE_CIS: Attagene CIS-FACTORIAL HepG2 Assay for human Nuclear Factor Erythroid 2 Related Factor 2 (NFR2) response to Antioxidant Response Elements (ARE) (AID 2282992); conditions: HepG2 Attagene ARE/NRF2 reporter, transcription factor activity; actives raise or lower the signal
# In short: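 Endogenous transcription factor activity read out as reporter transcript levels (RT-PCR plus capillary electrophoresis, fluorescence) in transiently transfected HepG2 cells. Measured at 24 h after dosing; gain or loss of signal fitted versus DMSO.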
# [10] = ATG_Oct_MLP_CIS: Attagene CIS-FACTORIAL HepG2 Assay for human Octamer-Binding Transcription Factor (Oct) (AID 2282993); conditions: HepG2 Attagene cis-factorial Oct reporter, mRNA; actives raise or lower the signal
# In short: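 Multiplexed cis-reporter assay in human liver HepG2 cells, 24 h incubation. Reporter RNA amplified and labelled, then resolved by capillary electrophoresis; DMSO serves as negative control and baseline.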
# [11] = molecular target: Cellular tumor antigen p53 (Homo sapiens) (UniProt P04637); test: ATG_p53_CIS: Attagene CIS-FACTORIAL HepG2 Assay for human p53 Transcription Factor (AID 2282994); conditions: HepG2 p53 cis-element reporter, Attagene mRNA; actives raise or lower the signal
# Chain of Cellular tumor antigen p53 (Homo sapiens) (P04637 whole entry, looked up): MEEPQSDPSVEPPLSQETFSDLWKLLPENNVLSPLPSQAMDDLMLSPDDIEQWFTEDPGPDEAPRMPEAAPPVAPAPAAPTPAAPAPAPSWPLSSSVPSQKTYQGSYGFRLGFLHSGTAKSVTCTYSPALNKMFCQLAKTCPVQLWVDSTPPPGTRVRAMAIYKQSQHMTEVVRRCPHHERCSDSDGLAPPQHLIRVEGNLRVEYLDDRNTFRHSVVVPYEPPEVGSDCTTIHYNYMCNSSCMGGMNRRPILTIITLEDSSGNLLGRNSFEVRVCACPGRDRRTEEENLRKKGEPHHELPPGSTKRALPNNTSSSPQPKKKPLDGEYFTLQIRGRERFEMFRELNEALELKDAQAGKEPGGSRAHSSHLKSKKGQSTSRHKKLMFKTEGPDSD
# In short: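 Endogenous p53 activity read in transiently transfected HepG2 from a cis-element-driven reporter transcript after 24 h exposure. RNA reverse-transcribed, PCR-amplified, fluorescently labelled and sized by capillary electrophoresis; gain or loss fitted against DMSO baseline.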
# [12] = molecular target: human Peroxisome Proliferator-activated Receptor delta (PPARd), PPARD (gene 5467) (UniProt Q03181); test: ATG_PPARd_TRANS: Attagene TRANS-FACTORIAL HepG2 Assay for human Peroxisome Proliferator-activated Receptor delta (PPARd) (AID 2283002; active = hit-call score of the fitted dose curve at least 0.9, where 1 is the maximum)
# Chain of human Peroxisome Proliferator-activated Receptor delta (PPARd), PPARD (gene 5467) (Q03181 whole entry, looked up, the tested form may be a part): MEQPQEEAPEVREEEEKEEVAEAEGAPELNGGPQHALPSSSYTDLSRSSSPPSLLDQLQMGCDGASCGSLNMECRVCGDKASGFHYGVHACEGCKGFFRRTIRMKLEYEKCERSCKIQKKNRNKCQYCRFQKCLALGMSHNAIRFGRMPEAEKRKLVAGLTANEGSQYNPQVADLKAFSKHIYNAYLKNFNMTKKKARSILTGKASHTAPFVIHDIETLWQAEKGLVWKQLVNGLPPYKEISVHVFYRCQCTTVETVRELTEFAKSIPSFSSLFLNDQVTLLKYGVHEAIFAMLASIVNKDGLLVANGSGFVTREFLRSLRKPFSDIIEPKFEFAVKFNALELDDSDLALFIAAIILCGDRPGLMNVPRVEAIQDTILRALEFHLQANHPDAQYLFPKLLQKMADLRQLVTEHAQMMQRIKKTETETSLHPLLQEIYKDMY
# In short: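 Read-out is induced reporter mRNA, quantified by RT-PCR with fluorescent labelling and capillary electrophoresis after 24 h dosing. Cells are HepG2 transiently carrying multiple GAL4-UAS reporter units driven by exogenous NR-GAL4 chimeras; DMSO serves as baseline.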
# [13] = BSK_3C_TissueFactor: BioMAP Diversity Plus: 3C Assay for Tissue Factor Biomarker Activity (AID 2282997); conditions: BioMAP 3C HUVEC, tissue factor biomarker readout; actives raise or lower the signal
# In short: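 Cells used were primary human umbilical vein endothelial cells. They were dosed with chemical, and after 24 h Tissue Factor was quantified by ELISA. Curves were fitted bidirectionally with DMSO as baseline.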
# [14] = BSK_3C_uPAR: BioMAP Diversity Plus: 3C Assay for Urokinase-type plasminogen activator receptor (uPAR) Biomarker Activity (AID 2282998); conditions: BioMAP 3C HUVEC, uPAR biomarker ELISA; actives raise or lower the signal
# In short: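 Dose primary human umbilical vein endothelial cells, incubate 24 h, measure cell-surface uPAR by ELISA, then fit the signal in both directions against the DMSO negative control.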
# [15] = BSK_3C_VCAM1: BioMAP Diversity Plus: 3C Assay for Vascular cell adhesion molecule 1 (VCAM1) Biomarker Activity (AID 2282999); conditions: BioMAP 3C HUVEC, VCAM1 ELISA, cytokine-stimulated; actives raise or lower the signal
# In short: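 Activity fitted in both directions relative to DMSO, with ELISA measurement of the surface marker on primary HUVEC (3C) at 24 h post-treatment; parallel SRB staining (0.1% SRB, TCA-fixed, 560 nm) flagged overt cytotoxicity.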
# [16] = BSK_4H_Eotaxin3: BioMAP Diversity Plus: 4H Assay for Eotaxin 3 Biomarker Activity (AID 2283000); conditions: primary human endothelial cells (HUVEC); actives raise or lower the signal
# In short: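 Endothelial primary cells (human umbilical vein) exposed to compound for 24 h. ELISA detection of Eotaxin-3.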
# [17] = molecular target: human Peroxisome Proliferator-activated Receptor alpha (PPARa), PPARA (gene 5465) (UniProt Q07869); test: ATG_PPARa_TRANS: Attagene TRANS-FACTORIAL HepG2 Assay for human Peroxisome Proliferator-activated Receptor alpha (PPARa) (AID 2283001; active = hit-call score of the fitted dose curve at least 0.9, where 1 is the maximum;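 for AC50: potency for gain of reporter signal over DMSO so agonist or activator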)
# Chain of human Peroxisome Proliferator-activated Receptor alpha (PPARa), PPARA (gene 5465) (Q07869 whole entry, looked up, the tested form may be a part): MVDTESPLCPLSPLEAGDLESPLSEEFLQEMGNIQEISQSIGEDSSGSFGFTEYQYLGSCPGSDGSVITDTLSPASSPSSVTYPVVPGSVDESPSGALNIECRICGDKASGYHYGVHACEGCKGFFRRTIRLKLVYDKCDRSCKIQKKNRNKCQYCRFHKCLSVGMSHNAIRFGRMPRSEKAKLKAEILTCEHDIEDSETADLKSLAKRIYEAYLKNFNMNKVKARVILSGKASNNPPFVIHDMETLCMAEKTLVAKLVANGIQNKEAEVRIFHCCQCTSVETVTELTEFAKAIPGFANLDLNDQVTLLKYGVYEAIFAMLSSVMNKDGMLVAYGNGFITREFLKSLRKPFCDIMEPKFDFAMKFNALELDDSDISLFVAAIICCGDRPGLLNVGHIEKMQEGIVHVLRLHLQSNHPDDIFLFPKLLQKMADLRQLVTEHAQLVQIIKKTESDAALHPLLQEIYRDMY
# In short: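 Reporter transcripts quantified by RT-PCR plus capillary electrophoresis after 24 h treatment, fitted upward relative to DMSO. Cells: human HepG2 transiently carrying multiple GAL4-UAS reporter units driven by NR-Gal4 chimeras.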
# [18] = read-out: Intercellular Adhesion Molecule 1 (ICAM1), ICAM1 (gene 3383); test: BSK_3C_ICAM1: BioMAP Diversity Plus: 3C Assay for Intercellular Adhesion Molecule 1 (ICAM1) Biomarker Activity (AID 2283003); conditions: primary human endothelial cells (HUVEC); actives raise or lower the signal
# In short: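 ELISA readout of ICAM1 in human umbilical vein endothelial cells in the 3C system, taken 24 h post-dose. Gain or loss of signal versus DMSO was fitted in both directions, with SRB total-protein staining run in parallel.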
# [19] = ATG_M_32_TRANS: Attagene TRANS-FACTORIAL HepG2 Assay for M32 Transcription Factor (Internal Marker) (AID 2282984; active = hit-call score of the fitted dose curve at least 0.9, where 1 is the maximum;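 note: transcript level of a background control reporter unit measured by RT-PCR and capillary electrophoresis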); conditions: HepG2 Attagene TRANS M32 internal marker reporter
# In short: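 Internal background reporter in transfected HepG2: after 24 h chemical exposure, RNA reverse-transcribed, reporter cDNA amplified, fluorescently labelled and HpaI-cut, then sized by capillary electrophoresis. Gain of signal fitted against DMSO control.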
smiles,measurement,setting,value
OC(c1ccc(Cl)cc1)(c1ccc(Cl)cc1)c1cccnc1,outcome,[1],inactive
same,outcome,[2],inactive
same,outcome,[3],inactive
same,outcome,[4],inactive
same,outcome,[5],inactive
same,outcome,[6],inactive
same,outcome,[7],inactive
same,outcome,[8],inactive
same,AC50,[9],11.1 µM (active)
same,outcome,[10],inactive
same,outcome,[11],inactive
same,outcome,[12],inactive
O=c1oc2ccccc2c(O)c1C(CC(O)c1ccc(-c2ccc(Br)cc2)cc1)c1ccccc1 (configuration not stated),outcome,[1],inactive
same,outcome,[2],inactive
same,AC50,[3],22.3 µM (active)
same,outcome,[3],inactive
same,outcome,[4],inactive
same,AC50,[5],19.6 µM (active)
same,outcome,[5],inactive
same,outcome,[6],inactive
same,outcome,[7],inactive
same,AC50,[8],48.4 µM (active)
same,outcome,[8],inactive
same,AC50,[9],7.57 µM (active)
same,outcome,[9],inactive
same,AC50,[10],40.9 µM (active)
same,outcome,[10],inactive
same,AC50,[11],53.2 µM (active) and 21.3 µM (active)
same,AC50,[13],12.7 µM (active)
same,AC50,[14],5.92 µM (active)
same,AC50,[15],21.6 µM (active)
same,AC50,[16],16.9 µM (active)
same,AC50,[17],25.3 µM (active)
same,outcome,[17],inactive
same,AC50,[18],27.2 µM (active)
C=C(C)C(=O)OCC(CC)CCCC (configuration not stated),outcome,[1],inactive
same,outcome,[2],inactive
same,outcome,[3],inactive
same,outcome,[4],inactive
same,outcome,[5],inactive
same,outcome,[6],inactive
same,outcome,[7],inactive
same,outcome,[8],inactive
same,outcome,[9],inactive
same,outcome,[10],inactive
O=C(NC(=O)c1c(F)cccc1F)Nc1cc(Cl)c(OC(F)(F)C(F)C(F)(F)F)cc1Cl (configuration not stated),outcome,[1],inactive
same,outcome,[2],inactive
same,outcome,[19],inactive
same,outcome,[4],inactive
same,outcome,[5],inactive
same,outcome,[6],inactive
same,outcome,[7],inactive
same,outcome,[8],inactive
same,AC50,[9],73 µM (active)
same,outcome,[10],inactive
same,outcome,[11],inactive
same,outcome,[17],inactive
Clc1ccc(C(Cl)(Cl)Cl)cn1,outcome,[1],inactive
same,outcome,[2],inactive
same,outcome,[3],inactive
same,outcome,[4],inactive
same,outcome,[5],inactive
same,outcome,[6],inactive
same,outcome,[7],inactive
same,outcome,[8],inactive
same,outcome,[9],inactive
same,outcome,[10],inactive
CCNc1nc(NCC)nc(SC)n1,outcome,[1],inactive
same,outcome,[2],inactive
same,outcome,[19],inactive
same,outcome,[4],inactive
same,outcome,[5],inactive
same,outcome,[6],inactive
same,outcome,[7],inactive
same,outcome,[8],inactive
same,outcome,[9],inactive
same,outcome,[10],inactive
same,outcome,[11],inactive
same,outcome,[17],inactive
COc1nn(C(=O)NS(=O)(=O)c2ccccc2OC(F)(F)F)c(=O)n1C,outcome,[1],inactive
same,outcome,[2],inactive
same,outcome,[4],inactive
same,outcome,[5],inactive
same,outcome,[6],inactive
same,outcome,[7],inactive
same,outcome,[8],inactive
same,outcome,[9],inactive
same,outcome,[10],inactive
CCOC(=O)CCN(SN(C)C(=O)Oc1cccc2c1OC(C)(C)C2)C(C)C,outcome,[1],inactive
same,outcome,[2],inactive
same,AC50,[3],157 µM (active)
same,outcome,[4],inactive
same,outcome,[5],inactive
same,outcome,[6],inactive
same,AC50,[9],26.2 µM (active)
same,outcome,[10],inactive
same,outcome,[11],inactive
same,AC50,[13],31.1 µM (active)
same,AC50,[14],32.5 µM (active)
same,AC50,[16],28.8 µM (active)
same,outcome,[17],inactive
same,outcome,[12],inactive
same,outcome,[18],inactive
O=c1nc(O)n(Cl)c(=O)n1Cl,outcome,[1],inactive
same,outcome,[2],inactive
same,outcome,[3],inactive
same,outcome,[4],inactive
same,outcome,[5],inactive
same,outcome,[6],inactive
same,outcome,[9],inactive
same,outcome,[10],inactive
same,outcome,[17],inactive
CC(=O)C(F)(F)C(F)(F)F,outcome,[1],inactive
same,outcome,[2],inactive
same,outcome,[4],inactive
same,outcome,[5],inactive
same,outcome,[6],inactive
same,outcome,[7],inactive
same,outcome,[8],inactive
same,outcome,[9],inactive
same,outcome,[10],inactive
same,outcome,[11],inactive
